Measured values taken from PubChem BioAssay (NCATS).
Results filed as inconclusive are left out. The source made the active and inactive calls. The call rests on the fitted dose curve; in most records, active means well fitted curve in the direction sought with a large enough effect; inconclusive means small, poorly fitted or top-dose-only effect, or another doubt; inactive means no such curve, though single readings can be large; an effect the other way counts as inactive or inconclusive.

How the values were obtained:
[1] = qHTS of pediatric cancer cell lines to identify multiple opportunities for drug repurposing: Primary screen for SK-N-SH cells (AID 1347098); further: nearly all actives have a fitted effect of over 65% in size; further: potency means the concentration at half of the fitted maximal effect
Summary of the method: (§1)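 Cells (500-1,000/well) rested 5 h, then received compounds for 48 h; metabolically active cells were measured by CellTiter-Glo luminescence. Final concentrations spanned up to 46 µM (MIPE, 11-point) or 0.59 nM-46 µM (NPC, 8-point) in primary screens, 11-point in follow-ups.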

[2] = qHTS of pediatric cancer cell lines to identify multiple opportunities for drug repurposing: Primary screen for NB1643 cells (AID 1347099); further: nearly all actives have a fitted effect of over 50% in size; further: potency means the concentration at half of the fitted maximal effect
Summary of the method: (§2)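 Following a 5-hour attachment period, cells at 500-1,000/well received compounds and were cultured for 48 hours. CellTiter-Glo was added and luminescence read to estimate viable, metabolically active cells.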

[3] = qHTS of pediatric cancer cell lines to identify multiple opportunities for drug repurposing: Primary screen for LAN-5 cells (AID 1347100); further: potency means the concentration at half of the fitted maximal effect
Summary of the method: as §1

[4] = qHTS of pediatric cancer cell lines to identify multiple opportunities for drug repurposing: Primary screen for Rh18 cells (AID 1347102); further: nearly all actives have a fitted effect of over 65% in size; further: potency means the concentration at half of the fitted maximal effect
Summary of the method: as §1

[5] = qHTS of pediatric cancer cell lines to identify multiple opportunities for drug repurposing: Primary screen for OHS-50 cells (AID 1347103); further: nearly all actives have a fitted effect of over 40% in size; further: potency means the concentration at half of the fitted maximal effect
Summary of the method: as §1

[6] = qHTS of pediatric cancer cell lines to identify multiple opportunities for drug repurposing: Primary screen for RD cells (AID 1347104); further: nearly all actives have a fitted effect of over 55% in size; further: potency means the concentration at half of the fitted maximal effect
Summary of the method: as §2

[7] = qHTS of pediatric cancer cell lines to identify multiple opportunities for drug repurposing: Primary screen for control Hh wild type fibroblast cells (AID 1347106);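 further: series mostly up to about 46 µM; a drop in luminescence marks cytotoxicity and a rise apparent proliferation; nearly all actives have a fitted effect of over 55% in size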
Summary of the method: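 Cells (500-1,000/well) in growth media were settled 5 h at 37 degrees C, then given compounds for 48 h. Viability was read as CellTiter-Glo luminescence. Primary runs used MIPE at 11 points (0.78 nM-46 µM) and NPC at 8 points (0.59 nM-46 µM); follow-ups used 11 points.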

[8] = qHTS of pediatric cancer cell lines to identify multiple opportunities for drug repurposing: Primary screen for Saos-2 cells (AID 1347097); further: nearly all actives have a fitted effect of over 40% in size
Summary of the method: as §2

[9] = qHTS of pediatric cancer cell lines to identify multiple opportunities for drug repurposing: Primary screen for BT-12 cells (AID 1347101); further: nearly all actives have a fitted effect of over 25% in size; further: potency means the concentration at half of the fitted maximal effect
Summary of the method: as §1

[10] = qHTS of pediatric cancer cell lines to identify multiple opportunities for drug repurposing: Primary screen for MG 63 (6-TG R) cells (AID 1347105); further: nearly all actives have a fitted effect of over 50% in size; further: potency means the concentration at half of the fitted maximal effect
Summary of the method: as §2

Measured: Potency

C[C@]12CC[C@H]3[C@@H](CC[C@@]45O[C@H]4C(O)=C(C#N)C[C@]35C)[C@H]1CC[C@H]2O
active: [1] 12100 nM | [2] 13200 nM | [3] 16600 nM | [6] 29600 nM
inactive: [4] | [5] | [7]

CCCCCCCCCC(=O)O[C@H]1CC[C@H]2[C@@H]3CCC4=CC(=O)CC[C@@H]4[C@H]3CC[C@]12C
not listed: [1] | [2]
inactive: all other assays above

C=CCC1(C(C)CC)C(=O)NC(=O)NC1=O (stereo not given)
not listed: [1]
inactive: all other assays above

O=C1c2ccccc2C(=O)C1C(=O)C(c1ccccc1)c1ccccc1
inactive: [1] | [2] | [9] | [4] | [6]

CC1(C)C(C=C(Cl)Cl)C1C(=O)OC(C#N)c1cccc(Oc2ccccc2)c1 (stereo not given)
not listed: [1] | [2]
inactive: all other assays above

CC(=O)NC1CCSC1=O (stereo not given)
not listed: [8] | [10]
inactive: all other assays above

C[C@]12CC[C@@H]3c4ccc(OC(=O)N(CCCl)CCCl)cc4CC[C@H]3[C@@H]1CC[C@@H]2O
not listed: [5] | [8]
inactive: all other assays above

C[C@]12CCC(=O)C=C1CC[C@@H]1[C@@H]2CC[C@@]2(C)[C@H]1CC[C@]2(C)O
inactive: [1] | [2] | [3] | [4] | [6] | [7]

CC(C)c1cccc(C(C)C)c1O
not listed: [1] | [9]
inactive: all other assays above

COc1cccc2c1C(=O)c1c(O)c3c(c(O)c1C2=O)C[C@@](O)(C(=O)CO)CC3OC1CC(N2CCOC(OC)C2)C(O)C(C)O1 (stereo not given in full)
active: [1] 21.7 nM | [2] 26.6 nM | [9] 69.2 nM | [4] 59.6 nM | [5] 34.7 nM | [6] 84.1 nM | [10] 21.1 nM

COc1c2c(cc3c1OCO3)CCN(C)C2
inactive: [1] | [2] | [3] | [9] | [4] | [6]
